For 94 molecules, inhibition results are on record in PubChem BioAssay AID1021 (Emory University Molecular Libraries Screening Center, 2008).

Each structure is given as a SMILES string. The whole screen tested about 220,000 compounds, of which about 2,100 (0.95%) were called active.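 The calls were made as follows: active = compounds that cut the binding signal by more than half at the single screening dose; inactive = the rest.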 Only a selection was taken, and actives are over-represented in it overall.

This assay deals with Induced myeloid leukemia cell differentiation protein Mcl-1 (Homo sapiens) (UniProt Q07820). Briefly: Mcl-1/Bid binding inhibitors, primary screen, biochemical, TR-FRET, 1536-well (AID 1021).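 Also: His-tagged Mcl-1 with europium anti-His antibody binding Bid BH3 peptide; 0% = Mcl-1 plus peptide wells and 100% = peptide-only wells.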 The note with it: TR-FRET Mcl-1/Bid-Dy647 peptide binding, at 21.7 µM, active compounds read high. For orientation: In TR-FRET formats the signal depends on donor and acceptor labels being close together.
Induced myeloid leukemia cell differentiation protein Mcl-1 (Homo sapiens), sequence (Q07820 whole entry, looked up): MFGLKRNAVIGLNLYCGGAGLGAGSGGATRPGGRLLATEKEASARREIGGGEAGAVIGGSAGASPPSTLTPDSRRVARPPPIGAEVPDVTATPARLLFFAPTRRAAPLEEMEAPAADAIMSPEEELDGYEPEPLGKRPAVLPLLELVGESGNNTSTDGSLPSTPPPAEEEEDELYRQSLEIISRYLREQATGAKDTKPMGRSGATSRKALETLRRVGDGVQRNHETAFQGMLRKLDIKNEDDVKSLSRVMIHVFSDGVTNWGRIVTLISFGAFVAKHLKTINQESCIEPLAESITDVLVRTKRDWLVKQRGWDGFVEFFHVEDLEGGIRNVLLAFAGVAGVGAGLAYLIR
As to `CN(C)c1ccc(/C=C/C(=O)c2ccc(O)cc2)cc1[N+](=O)[O-]`, the inhibition was -2.27% (inactive).

As for `N#Cc1c(N)nc2c(c1N)CC(C(F)(F)F)O2` (centres undefined), the inhibition is 1.45% (inactive).

Take `CS(=O)(=O)c1ccc2nc(NC(=O)C3CCCCC3)sc2c1`: the inhibition is -11% (inactive).

On to `O=C(NNC1=C(C(=O)C(F)(F)F)CCC1)c1ccncc1`, for which the inhibition is -42.6% (inactive).

`Cn1c(SCc2nc3ccccc3s2)nnc1-c1ccc2c(c1)OCO2`: the inhibition was 85.9% (active).

On to `O=C(Oc1cccnc1)c1cc2ccccc2oc1=O`, for which the inhibition is 19.8% (inactive).

Turning to `CCc1cc2c(SCC(=O)Nc3ncc(Cl)c(C)c3Cl)ncnc2s1`, the inhibition is -33.7% (inactive).

As to `Cc1cc(NC(=O)c2cccc(N3C(=O)CCC3=O)c2)no1`, the inhibition was -19.2% (inactive).

For `COc1ccc(C(=O)NCC(=O)N/N=C/c2ccc([N+](=O)[O-])o2)cc1OC`, the inhibition is -51.1% (inactive).

Turning to `OCC1(Cc2ccccc2C(F)(F)F)CCN(Cc2cccc3cnccc23)CC1`, the inhibition was -14.6% (inactive).

Regarding `C=CCN(c1ccccc1C(=O)NCC(=O)OCC)S(=O)(=O)c1ccc(C)cc1`, the inhibition is -11.3% (inactive).

`CCOc1ccc(NC(=O)c2cc(C)nc3ccccc23)cc1`: the inhibition is -4.96% (inactive).

As for `CCOC(=O)C(NC(=O)CC(C)C)(Nc1sc2c(c1C(N)=O)CCCC2)C(F)(F)F` (centres undefined), the inhibition is -1.21% (inactive).

`Cc1nn(C)c(C)c1Sc1ccccc1N`: the inhibition was -33.5% (inactive).

As to `[O-][N+]12CCCCC1CCCC2CO` (centres undefined), the inhibition was -0.58% (inactive).

In the case of `Cn1cccc1/C=N/NC(=O)CNc1cccc2ccccc12`, the inhibition is -45.9% (inactive).

As for `Cc1ccc(-c2nc3ccccc3[nH]c2=O)cc1`, the inhibition is -0.25% (inactive).

`O=C(NCc1ccco1)c1nn2cccnc2c1Cl`: the inhibition is -10.8% (inactive).

Regarding `COc1cccc(/C=N/Nc2cc(C)nc(-c3ccccc3O)n2)c1O`, the inhibition was -54.1% (inactive).

Regarding `COc1cccc(C(=O)Nc2cccnc2)c1OC`, the inhibition was -18.8% (inactive).

Consider `CN(C)/C=C(/C(=O)c1ccccc1Cl)S(C)(=O)=O`, for which the inhibition was -0.7% (inactive).

Consider `CC1CN(S(=O)(=O)c2ccccc2)C(C)CN1S(=O)(=O)c1ccccc1` (centres undefined), for which the inhibition was -4.73% (inactive).

On to `COc1cccc(OC)c1CN(C)C(=O)c1cnccc1C(F)(F)F`, for which the inhibition is -18.2% (inactive).

Turning to `Cc1[nH]c2ccccc2c1/C=N\NC(=O)Cn1nnc(-c2ccccc2)n1`, the inhibition is 65.2% (active).

Take `COc1ccc(C(=O)NNS(=O)(=O)c2ccc(C)cc2)cc1`: the inhibition is -16.3% (inactive).

`CC1COc2ccccc2N1C(=O)c1cccnc1Cl` (centres undefined): the inhibition was -17.1% (inactive).

In the case of `CCOC(=O)C1CCCN(C(=O)COc2ccc(N(C)S(=O)(=O)c3ccc(C)cc3)cc2)C1` (centres undefined), the inhibition is -9.64% (inactive).

For `CN(C)C(=O)c1nc2ccc(Cl)cn2c1CNCc1cccc(OC(F)(F)F)c1`, the inhibition is -1.45% (inactive).

For `O=[N+]([O-])c1cc(Br)c(O)c(/C=N/Nc2nc3ccccc3s2)c1`, the inhibition was 85.8% (active).

Turning to `CCOc1cc(C(=S)N2CCOCC2)ccc1O`, the inhibition is 74.5% (active).

Take `CC(=O)NC(CC(=O)O)c1ccc(F)cc1` (centres undefined): the inhibition was -2.56% (inactive).

As to `O=[N+]([O-])c1cccc(C2=NCCS2)c1`, the inhibition was -9.78% (inactive).

With `COc1cc(OC)cc(C(=O)Nc2ccc(S(=O)(=O)Nc3cc(C)on3)cc2)c1`, the inhibition was -2.64% (inactive).

Regarding `COCCCNCC(=O)Nc1sc(C)c(C)c1C(=O)OC`, the inhibition was 63.5% (active).

For `CCS(=O)(=O)c1ccc2oc(SCC(=O)N3c4ccccc4CC3C)nc2c1` (centres undefined), the inhibition is -1.51% (inactive).

As for `Cc1ccc(C(CC(=O)O)Nc2nc(N3CCCCC3)nc(N3CCCCC3)n2)cc1` (centres undefined), the inhibition was 50.7% (active).

`COC(=O)c1cc(=O)n(-c2c(Cl)cc(C(F)(F)F)cc2Cl)[nH]1`: the inhibition was -6.09% (inactive).

For `CCC(CC)NC(=O)CSc1nnc(-c2c[nH]c3ccccc23)o1`, the inhibition was 1.1% (inactive).

With `Cc1ccc(C)c(SCc2nc3sc(C(=O)O)c(C)c3c(=O)[nH]2)c1`, the inhibition was -24.1% (inactive).

For the molecule `Cc1cccc(NC(=S)NC23CN4CN(CN(C4)C2)C3)c1`, the inhibition was -75.3% (inactive).

Regarding `COc1ccc2c(c1)C(C)=CC(C)(C)N2C(=O)Nc1ccccc1`, the inhibition was -36.6% (inactive).

In the case of `CNS(=O)(=O)c1ccc(N2CCCC2=O)c([N+](=O)[O-])c1`, the inhibition was -4.05% (inactive).

`COc1ccc(C(=O)COC(=O)COc2ccc(C)c(C)c2)cc1`: the inhibition is 11.1% (inactive).

Consider `O=C1NNC(c2ccccc2)=N/C1=C\c1ccc(Cl)cc1`, for which the inhibition was -13.5% (inactive).

`COc1ccc(OC)c(C2N(c3ccccn3)C(=O)C3CCCN32)c1` (centres undefined): the inhibition is 51.8% (active).

On to `Cc1cc(C)n(CC(C)NCc2c(C(=O)N3CCOCC3)nc3c(C)cccn23)n1` (centres undefined), for which the inhibition was -17.6% (inactive).

In the case of `CN(c1ccccc1)S(=O)(=O)c1ccc(Cl)c(C(=O)OCC(=O)NCc2ccco2)c1`, the inhibition is -33.3% (inactive).

For the molecule `CCc1ccccc1NC(=O)CSc1nnc(-c2ccncc2)o1`, the inhibition is -14.6% (inactive).

For the molecule `O=C(Oc1cccc(N2C(=O)C3C4c5ccccc5C(c5ccccc54)C3C2=O)c1)c1ccco1` (centres undefined), the inhibition is 92% (active).

Take `CCOC(=O)c1c(NC(=S)NC(=O)c2ccco2)sc2c1CCCC2`: the inhibition was 61.4% (active).

As to `CCC(=O)/C=C1\Sc2ccccc2N1CC`, the inhibition is -12.9% (inactive).

`Nc1nc(SCc2ccccc2Cl)n[nH]1`: the inhibition was -6.93% (inactive).

Regarding `Cc1ccc(-c2nc(SCC(=O)Nc3ccccc3OC(F)F)c3c(C)c(C(=O)O)sc3n2)cc1`, the inhibition was 79.3% (active).

For the molecule `Cc1ccc(NC(=O)c2nc[nH]c2C(=O)N[C@@H](CCCCNC(=O)OC(C)(C)C)C(=O)OC(C)(C)C)cc1`, the inhibition was -46.2% (inactive).

As to `CC(Sc1nc2cc(Cl)ccc2s1)C(=O)Nc1ccc2c(c1)OCO2` (centres undefined), the inhibition was -1.87% (inactive).

For `CCCCN1CCNC1=S`, the inhibition was -29.5% (inactive).

On to `O=[N+]([O-])c1ccc(N2CCSCC2)cc1O`, for which the inhibition is -15.7% (inactive).

Turning to `COc1ccc(CNC2CCCCC2)cc1`, the inhibition is 64.1% (active).

Take `Cc1cc(C)c(C2C3=C(Nc4c2c(C)nn4-c2ccccn2)c2ccccc2C3=O)c(C)c1` (centres undefined): the inhibition is -27.1% (inactive).

On to `CCOC(=O)c1c(NC(=S)Nc2ccccc2C)sc2c1CCC2`, for which the inhibition is -25.3% (inactive).

For the molecule `CC(Sc1nc(-c2ccccc2)cc(C(F)(F)F)n1)C(=O)Nc1ccc2c(c1)OCO2` (centres undefined), the inhibition was -32.5% (inactive).

Take `O=C(Nc1ccc(Br)cn1)C1CCN(S(=O)(=O)c2cccs2)CC1`: the inhibition is -17.8% (inactive).

Turning to `CC(=O)c1nnn(-c2ccc(Cl)cc2C#N)c1C`, the inhibition was 1.84% (inactive).

Take `COc1ccc(-n2c(C)nc3c(cnn3-c3ccccc3)c2=O)cc1`: the inhibition is -3.33% (inactive).

`COc1ccc(N2C(=O)C3CCCN3C2c2cccc(OC)c2)cc1` (centres undefined): the inhibition was -26.8% (inactive).

Regarding `CC(OC(=O)c1ccc(NS(=O)(=O)c2ccc3[nH]c(=O)[nH]c3c2)cc1)C(=O)Nc1cccc(Cl)c1Cl` (centres undefined), the inhibition is -92.2% (inactive).

For `O=C(CN1CCCC1)N1CCN(c2ccccc2)CC1`, the inhibition is -53.9% (inactive).

With `COc1ccc2c(c1)C(C)=CC(C)(C)N2C(=O)CNCc1ccc2c(c1)OCO2`, the inhibition is 62% (active).

`CCS(=O)(=O)c1ccc(C(=O)NC)c(Cl)c1Cl`: the inhibition was -26.1% (inactive).

Regarding `CCOC(=O)c1ccc(COC(=O)c2cc(=O)[nH]c3ccccc23)o1`, the inhibition was -9.7% (inactive).

Regarding `O=C(C(NS(=O)(=O)c1cccc2nsnc12)c1ccccc1)N1CCN(c2ccccc2)CC1` (centres undefined), the inhibition is -29.6% (inactive).

For `N#CCC(=O)N/N=C/c1cn(Cc2ccc3ccccc3c2)c2ccccc12`, the inhibition was 25.7% (inactive).

Consider `CN(C)/C(CN1CCCCC1)=C1\N=C(c2ccccc2)OC1=O`, for which the inhibition was 65.5% (active).

For `NC(=O)c1ccc(NC(=O)COC(=O)C(Cc2ccccc2)NC(=O)c2ccccc2)cc1` (centres undefined), the inhibition is -18.9% (inactive).

Regarding `Cc1ccc2nc(-c3cccc(Br)c3)cc(C(=O)Nn3cnnc3)c2c1`, the inhibition was -15.1% (inactive).

Regarding `CC1(C)CC(=O)C(C=NCCN2CCN(C(=S)Nc3cccc(Cl)c3)CC2)=C(O)C1`, the inhibition is -49.6% (inactive).

As to `O=C(O)C(NS(=O)(=O)c1cccc2nsnc12)c1ccccc1` (centres undefined), the inhibition was -3.92% (inactive).

With `Cc1ccc2c(c1)C1CN(C)CCC1N2C(=S)Nc1ccc(OC(F)F)cc1` (centres undefined), the inhibition was -15.3% (inactive).

For `CCOC(=O)CNC(=O)CSc1nnc(COc2ccc(Cl)cc2)n1CC`, the inhibition is 59% (active).

For `O=C(NC1CC1)c1ccc2c(c1)NC(=O)c1ccccc1S2`, the inhibition is -30.3% (inactive).

On to `O=C(Nc1cccnc1)c1cc2cc(Br)ccc2oc1=O`, for which the inhibition was 59.5% (active).

On to `CCCCc1nnc(NC(=O)CSc2nc(N)cc(=O)[nH]2)s1`, for which the inhibition was -5.95% (inactive).

With `CCN(CC)c1ccc(S(=O)(=O)N2CCOCC2)cc1NC(=O)CSc1cccc[n+]1[O-]`, the inhibition is -69% (inactive).

Turning to `O=C(Nc1ccc2c(c1)OCO2)c1ccc(N2C(=O)c3ccccc3C2=O)cc1`, the inhibition was 56.4% (active).

Turning to `CCCC/S(C)=N/S(=O)(=O)c1ccc(C)cc1` (centres undefined), the inhibition is 4.25% (inactive).

Take `O=C(O)/C=C/c1cn(Cc2ccccc2)nc1-c1cccs1`: the inhibition is -0.35% (inactive).

In the case of `O=C(CSc1nc2ccccc2o1)N/N=C/c1ccccc1C(=O)O`, the inhibition was -19.1% (inactive).

Turning to `Cc1ccc(N=Nc2c(C)[nH]n(-c3ccccc3)c2=O)cc1`, the inhibition was -11.4% (inactive).

As to `COc1cccc(-c2nnc(SCCOc3ccc4c(C)cc(=O)oc4c3)o2)c1`, the inhibition was -1.18% (inactive).

In the case of `Cc1ccc(-c2csc3nnc(SCC(=O)NCc4ccco4)n23)cc1`, the inhibition was -17.3% (inactive).

For the molecule `COc1ccc2nc(NC(=O)NC3CCCCC3)sc2c1`, the inhibition is -6.76% (inactive).

Consider `Cc1noc(C)c1S(=O)(=O)Nc1ccc(C(=O)N2CCN(c3ccc(F)cc3)CC2)cc1`, for which the inhibition was -10.6% (inactive).

For `Cc1c(/C=N/N2C(=O)C3C4C=CC(C4)C3C2=O)c2ccccc2n1C` (centres undefined), the inhibition was 59.1% (active).

Consider `COc1ccc(CN2CCCC(C(=O)c3ccc(Cl)cc3)C2)cc1Cn1cncn1` (centres undefined), for which the inhibition was -25.6% (inactive).

A word on the inhibition: it is the change of the read-out against control, counted positive when it falls.
